Assay results taken from PubChem BioAssay (NCATS).
Records with an inconclusive call do not appear. Values without a mark were called inactive. Calls of active or inactive are those of the source. Calls follow the shape of the dose curve; as a rule, active = well fitted cell-killing curve with a large enough effect; inconclusive = small, poorly fitted or top-dose-only effect, or effect the other way; inactive = no such curve, though single readings can be large or run the other way.

Test: Quantitative High-Throughput drug screen in 47 multiple myeloma cell lines against the NCATS MIPE library collection: JIM1_ECACC cell viability assay (AID 1918964)
Conditions: JIM1 myeloma viability, CellTiter-Glo ATP luminescence, 48 h; series mostly up to 45.8 µM; viability (% of DMSO): at the top concentration
In short: (§1)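 Viability readout: CellTiter-Glo luminescence following 5 min room-temperature incubation with reagent. Prior exposure: 48 h, 37C, humidified 5% CO2, 500 cells per well.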
Potency is read from the fitted curve at half-maximal effect.

Which “viability (% of DMSO)” value does the source give for `O=C(O)c1cn(C2CC2)c2cc(N3CCNCC3)c(F)cc2c1=O` here?
Its value is 91.8%.

Which “viability (% of DMSO)” value does the source give for `Cc1ccnc2c1NC(=O)c1cccnc1N2C1CC1` here?
The value was 68.8%.

Which “viability (% of DMSO)” value does the source give for `CCOC(=O)c1ccc(OC(=O)CCCCCN=C(N)N)cc1` here?
The value was 91.7%.

With `C[C@@H](CN1CC(=O)NC(=O)C1)N1CC(=O)NC(=O)C1` as the compound, how does the “viability (% of DMSO)” value read?
Its value is 88.9%.

Which “viability (% of DMSO)” value does the source give for `CCC(C)(C)c1ccc(CC(C)CN2C[C@@H](C)O[C@@H](C)C2)cc1` (some centres not stated) here?
The value was 70.7%.

For `CCCCc1oc2ccc(NS(C)(=O)=O)cc2c1C(=O)c1ccc(OCCCN(CCCC)CCCC)cc1`, which Potency is on record?
Its Potency is 10.5 µM (active).

Which “viability (% of DMSO)” value does the source give for `N[C@@H](Cc1ccc(O)c(O)c1)C(=O)O` here?
The value was 145%.

Which “viability (% of DMSO)” value does the source give for `C[C@@H]1CN(c2c(F)c(N)c3c(=O)c(C(=O)O)cn(C4CC4)c3c2F)C[C@H](C)N1` here?
Its value is 152% [at 23.2 µM].

Which “viability (% of DMSO)” value does the source give for `NC(=O)c1cccnc1` here?
The value was 133%.

With `CC1(C)[C@H](C(=O)O)N2C(=O)C[C@H]2S1(=O)=O` as the compound, how does the “viability (% of DMSO)” value read?
Its value is 144%.

For `CCCN[C@H]1CCc2nc(N)sc2C1`, which “viability (% of DMSO)” value is on record?
Its value is 95.1%.

For `NS(=O)(=O)c1cc2c(cc1Cl)NC(C(Cl)Cl)NS2(=O)=O` (configuration not stated), which “viability (% of DMSO)” value is on record?
The value was 117%.

Test: Quantitative High-Throughput drug screen in 47 multiple myeloma cell lines against the NCATS MIPE library collection: INA6_PLB cell viability assay (AID 1918965; also: nearly all actives have a fitted effect of over 55% in size;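 as to viability (% of control): 100% = DMSO-only wells and 0% = media-only wells without cells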)
Conditions: INA6 myeloma viability, CellTiter-Glo ATP luminescence, 48 h; series mostly up to 45.8 µM; viability (% of control): at the top concentration
In short: as §1

With `Cc1nnc(C(=O)NC(C)(C)c2nc(C(=O)NCc3ccc(F)cc3)c(O)c(=O)n2C)o1` as the compound, how does the “viability (% of control)” value read?
The value was 149%.

Which Potency does the source give for `CC[C@H](C)C(=O)O[C@H]1C[C@@H](C)C=C2C=C[C@H](C)[C@H](CC[C@@H]3C[C@@H](O)CC(=O)O3)[C@H]21` here?
The Potency was 18.7 µM (active).

Which Potency does the source give for `CC(C)(Sc1cc(C(C)(C)C)c(O)c(C(C)(C)C)c1)Sc1cc(C(C)(C)C)c(O)c(C(C)(C)C)c1` here?
Its Potency is 4.69 µM (active).

For `CCOC(=O)c1ccc(OC(=O)CCCCCN=C(N)N)cc1`, which “viability (% of control)” value is on record?
The value was 127%.

Which “viability (% of control)” value does the source give for `NC(=O)c1cccc(N)c1` here?
The value was 155%.

With `CC(=O)[C@H]1CC[C@H]2[C@@H]3CCC4=CC(=O)CC[C@]4(C)[C@H]3CC[C@]12C` as the compound, how does the Potency read?
Its Potency is 16.6 µM (active).

Which Potency does the source give for `C[C@@H](CN1CC(=O)NC(=O)C1)N1CC(=O)NC(=O)C1` here?
The Potency was 10.5 µM (active).

Which Potency does the source give for `CCCCc1oc2ccc(NS(C)(=O)=O)cc2c1C(=O)c1ccc(OCCCN(CCCC)CCCC)cc1` here?
Its Potency is 9.35 µM (active).

With `COC(=O)Nc1nc2ccc(S(=O)c3ccccc3)cc2[nH]1` (configuration not stated) as the compound, how does the Potency read?
The Potency was 18.7 µM (active).

With `CS(=O)(=O)c1ccc([C@@H](O)[C@@H](CO)NC(=O)C(Cl)Cl)cc1` as the compound, how does the Potency read?
Its Potency is 11.8 µM (active).

For `Nc1ccc(S(=O)(=O)Nc2ccccn2)cc1`, which “viability (% of control)” value is on record?
The value was 130%.

With `C[C@@H]1CN(c2c(F)c(N)c3c(=O)c(C(=O)O)cn(C4CC4)c3c2F)C[C@H](C)N1` as the compound, how does the “viability (% of control)” value read?
The value was 200% [at 23.2 µM].

With `O=C(O)C1CCCN(CCC=C(c2ccccc2)c2ccccc2)C1` (configuration not stated) as the compound, how does the “viability (% of control)” value read?
Its value is 160%.

Which “viability (% of control)” value does the source give for `CC1(C)[C@H](C(=O)O)N2C(=O)C[C@H]2S1(=O)=O` here?
Its value is 174%.

For `CCCN[C@H]1CCc2nc(N)sc2C1`, which “viability (% of control)” value is on record?
Its value is 136%.

For `O=S(=O)(O)CCS`, which “viability (% of control)” value is on record?
Its value is 164%.

For `CCCOc1ccc(C(=O)OCCN(CC)CC)cc1N`, which “viability (% of control)” value is on record?
The value was 122%.

For `CN1CCN(c2c(F)cc3c(=O)c(C(=O)O)cn4c3c2OCN4C)CC1`, which “viability (% of control)” value is on record?
Its value is 157%.

With `Cc1nnc(NS(=O)(=O)c2ccc(N)cc2)s1` as the compound, how does the Potency read?
The Potency was 9.35 µM (active).

Which “viability (% of control)” value does the source give for `OC(Cn1cncn1)(Cn1cncn1)c1ccc(F)cc1F` here?
Its value is 175%.

Test: Quantitative High-Throughput drug screen in 47 multiple myeloma cell lines against the NCATS MIPE library collection: JJN3_DSMZ cell viability assay (AID 1918966; also: nearly all actives have a fitted effect of over 50% in size)
Conditions: JJN3 myeloma cells viability, CellTiter-Glo ATP, 48 h; series mostly up to 45.8 µM; viability, % of DMSO: at the top concentration
In short: as §1

For `CC(C)(Sc1cc(C(C)(C)C)c(O)c(C(C)(C)C)c1)Sc1cc(C(C)(C)C)c(O)c(C(C)(C)C)c1`, which “viability, % of DMSO” value is on record?
The value was 116%.

Which “viability, % of DMSO” value does the source give for `O=C(O)c1cn(C2CC2)c2cc(N3CCNCC3)c(F)cc2c1=O` here?
Its value is 155%.

Which Potency does the source give for `COc1cc2ncnc(Nc3cccc(Cl)c3)c2cc1OC` here?
The Potency was 33.2 µM (active).

Which “viability, % of DMSO” value does the source give for `Cc1ccnc2c1NC(=O)c1cccnc1N2C1CC1` here?
Its value is 112%.

Which “viability, % of DMSO” value does the source give for `CCOC(=O)c1ccc(OC(=O)CCCCCN=C(N)N)cc1` here?
Its value is 162%.

Which “viability, % of DMSO” value does the source give for `CCOc1cc(N)c(Cl)cc1C(=O)NCC1CN(Cc2ccc(F)cc2)CCO1` (configuration not stated) here?
Its value is 148%.

For `C[C@@H](CN1CC(=O)NC(=O)C1)N1CC(=O)NC(=O)C1`, which “viability, % of DMSO” value is on record?
The value was 154%.

Which Potency does the source give for `CCCCc1oc2ccc(NS(C)(=O)=O)cc2c1C(=O)c1ccc(OCCCN(CCCC)CCCC)cc1` here?
The Potency was 14.8 µM (active).

For `S=P(N1CC1)(N1CC1)N1CC1`, which Potency is on record?
The Potency was 0.0118 µM (active).

Which Potency does the source give for `CC(C)OC(=O)OCOP(=O)(CO[C@H](C)Cn1cnc2c(N)ncnc21)OCOC(=O)OC(C)C` here?
The Potency was 18.7 µM (active).

Which “viability, % of DMSO” value does the source give for `CCCN[C@H]1CCc2nc(N)sc2C1` here?
The value was 131%.

Which “viability, % of DMSO” value does the source give for `CCCOc1ccc(C(=O)OCCN(CC)CC)cc1N` here?
Its value is 119%.

With `CN1CCN(c2c(F)cc3c(=O)c(C(=O)O)cn4c3c2OCN4C)CC1` as the compound, how does the “viability, % of DMSO” value read?
The value was 133%.

For `COc1ccc(C(=O)CC(=O)c2ccc(C(C)(C)C)cc2)cc1`, which Potency is on record?
Its Potency is 0.935 µM (active).

Test: Quantitative High-Throughput drug screen in 47 multiple myeloma cell lines against the NCATS MIPE library collection: H1112_PLB cell viability assay (AID 1918967; also: nearly all actives have a fitted effect of over 30% in size)
Conditions: H1112 myeloma cells viability, ATP luminescence, 48 h; series mostly up to 45.8 µM; viability: at the top concentration
In short: as §1

With `CN1CCN(c2c(F)cc3c(=O)c(C(=O)O)cn(CCF)c3c2F)CC1` as the compound, how does the “viability” value read?
The value was 107%.

For `Cc1nnc(C(=O)NC(C)(C)c2nc(C(=O)NCc3ccc(F)cc3)c(O)c(=O)n2C)o1`, which “viability” value is on record?
Its value is 105%.

Which “viability” value does the source give for `O=C(O)c1cn(C2CC2)c2cc(N3CCNCC3)c(F)cc2c1=O` here?
Its value is 130%.

With `NC(=O)c1cccc(N)c1` as the compound, how does the “viability” value read?
Its value is 102%.

With `CCn1cc(C(=O)O)c(=O)c2cc(F)c(N3CCN(C)CC3)cc21` as the compound, how does the “viability” value read?
Its value is 94.8%.

With `CCOc1cc(N)c(Cl)cc1C(=O)NCC1CN(Cc2ccc(F)cc2)CCO1` (configuration not stated) as the compound, how does the “viability” value read?
The value was 93.5%.

Which Potency does the source give for `C[C@@H](CN1CC(=O)NC(=O)C1)N1CC(=O)NC(=O)C1` here?
The Potency was 16.6 µM (active).

For `CCCCc1oc2ccc(NS(C)(=O)=O)cc2c1C(=O)c1ccc(OCCCN(CCCC)CCCC)cc1`, which Potency is on record?
Its Potency is 18.7 µM (active).

Which “viability” value does the source give for `N[C@@H](Cc1ccc(O)c(O)c1)C(=O)O` here?
The value was 118%.

With `CS(=O)(=O)c1ccc([C@@H](O)[C@@H](CO)NC(=O)C(Cl)Cl)cc1` as the compound, how does the “viability” value read?
Its value is 92.6%.

With `C[C@@H]1CN(c2c(F)c(N)c3c(=O)c(C(=O)O)cn(C4CC4)c3c2F)C[C@H](C)N1` as the compound, how does the “viability” value read?
Its value is 142% [at 23.2 µM].

For `O=C(O)C1CCCN(CCC=C(c2ccccc2)c2ccccc2)C1` (configuration not stated), which “viability” value is on record?
The value was 132%.

Which “viability” value does the source give for `NC(=O)c1cccnc1` here?
The value was 109%.

Which “viability” value does the source give for `CC1(C)[C@H](C(=O)O)N2C(=O)C[C@H]2S1(=O)=O` here?
The value was 130%.

For `CCCN[C@H]1CCc2nc(N)sc2C1`, which “viability” value is on record?
Its value is 122%.

Which “viability” value does the source give for `CCCOc1ccc(C(=O)OCCN(CC)CC)cc1N` here?
Its value is 103%.

Which “viability” value does the source give for `CN1CCN(c2c(F)cc3c(=O)c(C(=O)O)cn4c3c2OCN4C)CC1` here?
The value was 113%.

For `Cc1nnc(NS(=O)(=O)c2ccc(N)cc2)s1`, which “viability” value is on record?
Its value is 114%.

Which Potency does the source give for `COc1ccc(C(=O)CC(=O)c2ccc(C(C)(C)C)cc2)cc1` here?
The Potency was 7.43 µM (active).

Which “viability” value does the source give for `NS(=O)(=O)c1cc2c(cc1Cl)NC(C(Cl)Cl)NS2(=O)=O` (configuration not stated) here?
Its value is 96.2%.

For `OC(Cn1cncn1)(Cn1cncn1)c1ccc(F)cc1F`, which “viability” value is on record?
Its value is 119%.
